Values without a mark were called inactive. Inconclusive results are not listed. Entries that show only a call come without a potency. Calls of active or inactive are those of the source. Unless noted, the call rests on the fitted dose curve; in most records, active means well fitted curve in the direction sought with a large enough effect in the repeat runs; inconclusive means weak or mixed curves; inactive means no such curve, though single readings can be large; an effect the other way counts as inactive or inconclusive.
Tests used:
[1] = molecular target: Thyrotropin-releasing hormone receptor (Homo sapiens) (UniProt P34981); test: qHTS assay to identify small molecule agonists of the thyrotropin-releasing hormone receptor (TRHR) signaling pathway (AID 1346891; calls by dose curve; further: series mostly up to about 58 µM)
Sequence of Thyrotropin-releasing hormone receptor (Homo sapiens) (P34981 whole entry, looked up): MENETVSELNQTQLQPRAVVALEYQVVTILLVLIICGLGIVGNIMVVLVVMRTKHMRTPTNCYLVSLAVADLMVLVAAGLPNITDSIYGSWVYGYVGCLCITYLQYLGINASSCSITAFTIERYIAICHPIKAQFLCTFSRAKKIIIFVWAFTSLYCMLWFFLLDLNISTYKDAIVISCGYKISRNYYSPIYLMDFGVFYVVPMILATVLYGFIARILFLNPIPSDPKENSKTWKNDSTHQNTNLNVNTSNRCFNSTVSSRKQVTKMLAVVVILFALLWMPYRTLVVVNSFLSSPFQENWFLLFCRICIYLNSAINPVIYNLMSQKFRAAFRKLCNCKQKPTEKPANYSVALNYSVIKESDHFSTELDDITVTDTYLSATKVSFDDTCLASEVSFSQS
In short: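 HEK293 cells expressing TRHR plated 18 h at 37 C/5% CO2, calcium dye-loaded 2 h at 37 C, then compound added (agonist mode); kinetic calcium fluorescence read 3 min at 1 s intervals; 15 concentrations in triplicate.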

[2] = Human pregnane X receptor (PXR) small molecule agonists, qHTS cell viability counter screen (AID 1346977); further: nearly all actives have a fitted effect of over 50% in size
In short: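 PXR-Luc HepG2 cells (2,000/well, 5% charcoal-stripped FBS) preincubated 5 hr, then exposed to compounds 24 hr at 37 C. Viability read in the same wells by CellTiter-Fluor fluorescence, reagent added at 23 hr, 1 hr incubation.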

[3] = Caspase-3/7 induction in HepG2 cells by small molecules, qHTS assay (AID 1346978); further: nearly all actives have a fitted effect of over 15% in size
In short: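 Wild-type HepG2 cells, 2,000/well, settled 5 hr at 37 C and 5% CO2, then compound-treated for 17 hr; caspase-3/7 activity read by luminescent Caspase-Glo 3/7 after 30 min at room temperature.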

[4] = Caspase-3/7 induction in CHO-K1 cells by small molecules, qHTS cell viability counter screen (AID 1346979); further: nearly all actives have a fitted effect of over 35% in size
In short: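 Wild-type CHO-K1 cells (1,500/well) treated with compound after 5 h plating; after 16 h at 37C, viability read as CellTiter-Fluor fluorescence following 1 h reagent incubation, in the same wells as the caspase read.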

[5] = Caspase-3/7 induction in CHO-K1 cells by small molecules, qHTS assay (AID 1346980); further: nearly all actives have a fitted effect of over 15% in size
In short: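 Wild-type CHO-K1 cells exposed to compounds for 17hr at 37 C, 5% CO2. Caspase-3/7 activity then measured by Caspase-Glo 3/7 luminescence after 30min at room temperature.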

[6] = Caspase-3/7 induction in HepG2 cells by small molecules, qHTS cell viability counter screen (AID 1346981); further: series mostly up to about 92 µM; nearly all actives have a fitted effect of over 30% in size
In short: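 Cell viability is measured as a cytotoxicity counter screen alongside the Caspase-Glo 3/7 readout in identical wells. Wild-type HepG2 cells are treated with test compounds for 16 hr at 37 C before CellTiter-Fluor addition and a 1-hr incubation.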

[7] = molecular target: Nuclear receptor subfamily 1 group I member 2 (Homo sapiens) (UniProt O75469); test: Human pregnane X receptor (PXR) small molecule agonists, qHTS assay (AID 1346982); further: nearly all actives have a fitted effect of over 35% in size; further: potency means the concentration at half of the fitted maximal effect
Sequence of Nuclear receptor subfamily 1 group I member 2 (Homo sapiens) (O75469 whole entry, looked up): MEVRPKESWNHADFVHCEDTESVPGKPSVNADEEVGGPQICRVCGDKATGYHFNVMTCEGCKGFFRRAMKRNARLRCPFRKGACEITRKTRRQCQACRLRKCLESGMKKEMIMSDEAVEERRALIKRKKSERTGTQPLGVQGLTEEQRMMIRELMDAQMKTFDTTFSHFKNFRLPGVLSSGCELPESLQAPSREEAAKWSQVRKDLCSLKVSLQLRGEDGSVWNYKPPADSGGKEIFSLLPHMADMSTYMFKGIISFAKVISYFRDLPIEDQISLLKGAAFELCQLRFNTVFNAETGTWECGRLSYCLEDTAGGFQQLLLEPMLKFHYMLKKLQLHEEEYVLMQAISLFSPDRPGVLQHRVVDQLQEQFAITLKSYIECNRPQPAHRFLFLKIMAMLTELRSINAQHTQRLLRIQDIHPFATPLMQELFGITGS
In short: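 Cells: HepG2 stably carrying PXR-Luc. Medium held 5% charcoal-stripped FBS. Compounds in DMSO added after 5 hr plating, incubated 24 hr, then luminescence quantified with ONE-Glo.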

[8] = molecular target: Cytochrome P450 2D6 (Homo sapiens) (UniProt P10635); test: Cytochrome P450 Family 2 Subfamily D Member 6 (CYP2D6) small molecule antagonists: luciferase reporter qHTS assay (AID 1671196); further: nearly all actives have a fitted effect of over 50% in size; further: potency means the concentration at half of the fitted maximal effect
Sequence of Cytochrome P450 2D6 (Homo sapiens) (P10635 whole entry, looked up): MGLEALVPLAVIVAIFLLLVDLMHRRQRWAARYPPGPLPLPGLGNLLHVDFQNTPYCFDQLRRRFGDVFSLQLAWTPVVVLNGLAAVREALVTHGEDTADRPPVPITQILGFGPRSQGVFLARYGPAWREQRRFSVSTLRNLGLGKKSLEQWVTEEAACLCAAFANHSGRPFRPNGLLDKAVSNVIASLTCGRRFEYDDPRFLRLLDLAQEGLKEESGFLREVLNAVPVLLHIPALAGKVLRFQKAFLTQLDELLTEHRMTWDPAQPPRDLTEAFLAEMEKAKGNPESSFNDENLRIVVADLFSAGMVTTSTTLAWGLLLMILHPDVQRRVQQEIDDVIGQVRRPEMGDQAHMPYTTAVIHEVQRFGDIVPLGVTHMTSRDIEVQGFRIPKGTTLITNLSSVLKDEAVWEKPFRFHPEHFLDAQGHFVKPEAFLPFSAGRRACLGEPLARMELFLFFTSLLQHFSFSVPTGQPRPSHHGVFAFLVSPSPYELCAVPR
In short: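 Enzyme and proluciferin substrate were first combined with test chemical for 10 min at room temperature. Adding NADPH regeneration solution started a 1 h reaction, stopped with luciferin detection reagent and read by luminescence 20 min later.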

[9] = molecular target: Cytochrome P450 2C19 (Homo sapiens) (UniProt P33261); test: Cytochrome P450 Family 2 Subfamily C Member 19 (CYP2C19) small molecule antagonists: luciferase reporter qHTS assay (AID 1671197); further: nearly all actives have a fitted effect of over 65% in size; further: potency means the concentration at half of the fitted maximal effect
Sequence of Cytochrome P450 2C19 (Homo sapiens) (P33261 whole entry, looked up): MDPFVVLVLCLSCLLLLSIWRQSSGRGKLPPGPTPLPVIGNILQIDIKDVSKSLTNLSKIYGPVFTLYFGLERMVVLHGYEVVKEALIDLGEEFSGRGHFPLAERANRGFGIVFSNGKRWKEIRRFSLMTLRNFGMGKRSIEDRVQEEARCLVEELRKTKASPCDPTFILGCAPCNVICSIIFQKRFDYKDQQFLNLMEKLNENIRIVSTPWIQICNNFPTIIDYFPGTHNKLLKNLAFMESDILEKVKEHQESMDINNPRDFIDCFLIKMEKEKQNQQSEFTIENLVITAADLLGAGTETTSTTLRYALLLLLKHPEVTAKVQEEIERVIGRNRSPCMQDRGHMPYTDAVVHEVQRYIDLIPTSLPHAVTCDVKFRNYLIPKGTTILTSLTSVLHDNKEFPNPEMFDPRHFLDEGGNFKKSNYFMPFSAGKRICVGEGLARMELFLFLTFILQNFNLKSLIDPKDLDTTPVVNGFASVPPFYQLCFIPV
In short: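 P450-Glo CYP2C19 system: enzyme-substrate mix with compound 10 min at room temperature, then NADPH regeneration solution, 1 h at 37C. Proluciferin-to-luciferin conversion detected by luminescence after 20 min with detection reagent; ketoconazole as positive control.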

[10] = molecular target: Cytochrome P450 2C9 (Homo sapiens) (UniProt P11712); test: Cytochrome P450 Family 2 Subfamily C Member 9 (CYP2C9) small molecule antagonists: luciferase reporter qHTS assay (AID 1671198); further: nearly all actives have a fitted effect of over 50% in size; further: potency means the concentration at half of the fitted maximal effect
Sequence of Cytochrome P450 2C9 (Homo sapiens) (P11712 whole entry, looked up): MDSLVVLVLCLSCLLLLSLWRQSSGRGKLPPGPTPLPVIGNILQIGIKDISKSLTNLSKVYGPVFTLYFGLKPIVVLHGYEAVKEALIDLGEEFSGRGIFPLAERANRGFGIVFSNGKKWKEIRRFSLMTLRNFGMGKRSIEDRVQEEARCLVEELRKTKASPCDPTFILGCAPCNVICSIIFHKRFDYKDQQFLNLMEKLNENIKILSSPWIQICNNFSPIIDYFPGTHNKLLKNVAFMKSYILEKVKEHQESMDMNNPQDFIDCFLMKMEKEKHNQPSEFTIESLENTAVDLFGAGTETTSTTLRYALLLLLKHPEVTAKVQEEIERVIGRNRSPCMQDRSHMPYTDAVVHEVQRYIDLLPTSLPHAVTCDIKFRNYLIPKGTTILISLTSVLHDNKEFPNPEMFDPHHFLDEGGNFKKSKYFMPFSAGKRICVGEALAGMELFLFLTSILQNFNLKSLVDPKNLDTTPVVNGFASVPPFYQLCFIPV
In short: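 P450-Glo proluciferin substrate with CYP2C9 enzyme; 10 min RT preincubation, then NADPH regeneration 1 h at 37C; luciferin detection reagent 20 min RT, luminescence in relative luminescence units.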

[11] = molecular target: Cytochrome P450 1A2 (Homo sapiens) (UniProt P05177); test: Cytochrome P450 Family 1 Subfamily A Member 2 (CYP1A2) small molecule antagonists: luciferase reporter qHTS assay (AID 1671199); further: nearly all actives have a fitted effect of over 50% in size; further: potency means the concentration at half of the fitted maximal effect
Sequence of Cytochrome P450 1A2 (Homo sapiens) (P05177 whole entry, looked up): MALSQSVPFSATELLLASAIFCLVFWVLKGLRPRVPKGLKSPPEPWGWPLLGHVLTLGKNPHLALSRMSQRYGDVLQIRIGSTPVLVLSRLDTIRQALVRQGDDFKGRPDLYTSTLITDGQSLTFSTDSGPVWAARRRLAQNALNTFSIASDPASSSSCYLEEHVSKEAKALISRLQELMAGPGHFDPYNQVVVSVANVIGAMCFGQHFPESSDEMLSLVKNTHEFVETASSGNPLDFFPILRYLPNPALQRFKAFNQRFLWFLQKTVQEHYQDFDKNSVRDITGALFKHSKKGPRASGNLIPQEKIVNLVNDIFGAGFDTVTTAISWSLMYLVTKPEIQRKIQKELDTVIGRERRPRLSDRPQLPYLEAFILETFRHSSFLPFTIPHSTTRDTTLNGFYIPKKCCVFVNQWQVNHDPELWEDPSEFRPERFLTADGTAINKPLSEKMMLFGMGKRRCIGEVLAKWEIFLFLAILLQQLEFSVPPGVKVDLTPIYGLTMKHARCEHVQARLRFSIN
In short: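 Compounds were incubated with CYP1A2 and a luminogenic proluciferin substrate for 10 min at room temperature before the reaction was started with NADPH regeneration solution. After 1 h, detection reagent was added and light output, proportional to CYP activity, was recorded.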

[12] = molecular target: Voltage-gated inwardly rectifying potassium channel KCNH2 (Homo sapiens) (UniProt Q12809); test: Human Ether-a-go-go-Related Gene (hERG) channel small molecule antagonists: fluorescence cell-based qHTS assay (AID 1671200)
Sequence of Voltage-gated inwardly rectifying potassium channel KCNH2 (Homo sapiens) (Q12809 whole entry, looked up): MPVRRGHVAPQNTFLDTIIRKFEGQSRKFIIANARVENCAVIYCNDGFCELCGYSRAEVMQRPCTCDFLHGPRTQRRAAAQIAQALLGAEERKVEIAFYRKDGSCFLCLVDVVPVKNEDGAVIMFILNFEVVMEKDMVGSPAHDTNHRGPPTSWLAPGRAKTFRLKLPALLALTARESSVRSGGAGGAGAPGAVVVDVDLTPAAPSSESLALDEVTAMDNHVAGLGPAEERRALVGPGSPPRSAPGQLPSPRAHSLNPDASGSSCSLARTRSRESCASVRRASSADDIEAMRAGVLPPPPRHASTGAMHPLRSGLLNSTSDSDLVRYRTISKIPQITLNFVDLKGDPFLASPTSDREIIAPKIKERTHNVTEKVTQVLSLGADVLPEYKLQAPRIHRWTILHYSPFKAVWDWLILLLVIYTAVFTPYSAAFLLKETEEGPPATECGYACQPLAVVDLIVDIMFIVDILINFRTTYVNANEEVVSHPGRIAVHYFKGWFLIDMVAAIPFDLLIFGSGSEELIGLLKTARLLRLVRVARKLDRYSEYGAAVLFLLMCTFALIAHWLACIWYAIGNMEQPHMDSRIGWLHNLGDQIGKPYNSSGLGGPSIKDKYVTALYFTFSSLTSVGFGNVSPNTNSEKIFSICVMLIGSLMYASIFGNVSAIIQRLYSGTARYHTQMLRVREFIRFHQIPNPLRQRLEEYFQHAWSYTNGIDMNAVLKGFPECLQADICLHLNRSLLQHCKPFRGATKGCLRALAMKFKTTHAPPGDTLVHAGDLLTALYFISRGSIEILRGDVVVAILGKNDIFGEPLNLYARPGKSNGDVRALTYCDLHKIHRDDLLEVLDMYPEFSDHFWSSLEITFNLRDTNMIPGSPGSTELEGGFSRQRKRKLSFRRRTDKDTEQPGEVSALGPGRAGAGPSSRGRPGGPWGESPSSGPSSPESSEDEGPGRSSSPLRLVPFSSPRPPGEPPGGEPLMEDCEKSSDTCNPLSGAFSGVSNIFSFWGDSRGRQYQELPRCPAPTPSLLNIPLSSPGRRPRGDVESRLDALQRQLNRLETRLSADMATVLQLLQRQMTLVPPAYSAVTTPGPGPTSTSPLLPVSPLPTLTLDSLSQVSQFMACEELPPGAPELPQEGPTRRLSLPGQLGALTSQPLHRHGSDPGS
In short: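 hERG-U2OS cells plated overnight at 37 C, loaded with FluxOR II dye 1 h at RT in dark; after 10 min, thallium stimulus added. Fluorescence (480/540 nm) read kinetically for 2 min at 1 s intervals.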

[13] = molecular target: Cytochrome P450 3A4 (Homo sapiens) (UniProt P08684); test: Cytochrome P450 Family 3 Subfamily A Member 4 (CYP3A4) small molecule antagonists: luciferase reporter qHTS assay (AID 1671201)
Sequence of Cytochrome P450 3A4 (Homo sapiens) (P08684 whole entry, looked up): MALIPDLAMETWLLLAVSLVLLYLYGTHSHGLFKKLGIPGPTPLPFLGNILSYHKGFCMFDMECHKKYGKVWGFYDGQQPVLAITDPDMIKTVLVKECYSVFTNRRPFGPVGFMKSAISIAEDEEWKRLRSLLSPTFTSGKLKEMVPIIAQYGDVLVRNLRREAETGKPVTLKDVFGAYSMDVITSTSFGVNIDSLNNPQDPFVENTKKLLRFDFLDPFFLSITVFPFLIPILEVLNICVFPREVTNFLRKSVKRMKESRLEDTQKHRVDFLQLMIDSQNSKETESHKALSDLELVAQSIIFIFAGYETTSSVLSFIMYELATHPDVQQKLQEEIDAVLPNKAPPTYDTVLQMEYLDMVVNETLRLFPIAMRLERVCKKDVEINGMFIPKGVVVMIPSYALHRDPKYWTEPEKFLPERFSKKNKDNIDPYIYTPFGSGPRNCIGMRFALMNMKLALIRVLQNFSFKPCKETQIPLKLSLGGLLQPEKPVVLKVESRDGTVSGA
In short: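 P450-Glo CYP3A4 luminescent assay: compounds preincubated 10 min at room temperature with enzyme and proluciferin substrate, NADPH regeneration added, 1 h room-temperature reaction, stopped with luciferin detection reagent; luminescence read after 20 min. Ketoconazole positive control.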

[14] = molecular target: Nuclear receptor subfamily 1 group I member 2 (Rattus norvegicus) (UniProt Q9R1A7); test: Rat pregnane X receptor (rPXR) activation by small molecules, qHTS assay (AID 1346983); settings: rPXR luciferase reporter cells, One-Glo luminescence, 24 h; max activation: active compounds read high; further: nearly all actives have a fitted effect of over 20% in size
Sequence of Nuclear receptor subfamily 1 group I member 2 (Rattus norvegicus) (Q9R1A7 whole entry, looked up): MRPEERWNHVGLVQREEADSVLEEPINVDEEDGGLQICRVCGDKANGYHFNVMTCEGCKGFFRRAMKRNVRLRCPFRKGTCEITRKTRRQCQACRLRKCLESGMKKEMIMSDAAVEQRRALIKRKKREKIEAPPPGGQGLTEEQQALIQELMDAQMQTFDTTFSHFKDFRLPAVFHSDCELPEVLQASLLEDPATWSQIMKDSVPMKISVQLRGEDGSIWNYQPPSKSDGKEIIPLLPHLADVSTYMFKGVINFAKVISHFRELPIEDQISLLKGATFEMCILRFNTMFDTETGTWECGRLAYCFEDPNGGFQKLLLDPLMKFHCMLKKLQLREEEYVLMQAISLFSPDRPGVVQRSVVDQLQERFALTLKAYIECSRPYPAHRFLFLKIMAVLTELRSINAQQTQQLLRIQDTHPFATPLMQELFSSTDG
In short: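 Cell-based rPXR activation assay: rPXR cells, 2,000 per well, rested 5hr at 37 C, then exposed to compounds in DMSO for 24 hr at 37 C. Luciferase activity read by One-Glo luminescence after 30 min at room temperature.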

[15] = molecular target: Nuclear receptor subfamily 1 group I member 2 (Homo sapiens) (UniProt O75469); test: Human pregnane X receptor (PXR) activation by small molecules, qHTS assay (AID 1346985); further: nearly all actives have a fitted effect of over 40% in size
In short: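 DPX-2 cells (HepG2 co-transfected with a PXR response element and a CYP3A4-promoter luciferase construct) were seeded at 2,000 per well, rested 5 hr at 37C, then exposed to DMSO-dissolved compounds for 24 hr. Activation was read as luciferase luminescence.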

| SMILES | outcome [1] | Potency [2] | Potency [3] | Potency [4] | Potency [5] | Potency [6] | Potency [7] | Potency [8] | Potency [9] | Potency [10] | Potency [11] | Potency [12] | Potency [13] | max activation [14] [%] | Potency [15] |
| --- | --- | --- | --- | --- | --- | --- | --- | --- | --- | --- | --- | --- | --- | --- | --- |
| CCC(CC)C(=O)O | inactive | inactive | inactive | inactive | inactive | inactive | inactive | inactive | inactive | inactive | inactive | inactive | inactive |  |  |
| CCC1=C(C)CN(C(=O)NCCc2ccc(S(=O)(=O)NC(=O)NC3CCC(C)CC3)cc2)C1=O (stereo not drawn) | inactive | inactive | inactive | inactive | inactive | inactive | inactive | inactive | inactive |  | inactive | inactive |  |  |  |
| CCc1ccc(C(=O)C(C)CN2CCCCC2)cc1 (stereo not drawn) | inactive | inactive | inactive | inactive | inactive | inactive |  | 0.49 µM (active) | 4.9 µM (active) | inactive | inactive | inactive | inactive | -6.71 | inactive |
| CO[C@@H]1COCC[C@@H]1N[C@@H]1CC[C@@](C(=O)N2CCc3ncc(C(F)(F)F)cc3C2)(C(C)C)C1 | inactive | inactive | inactive | inactive | inactive |  | inactive | 35.4 µM (active) | inactive | inactive | inactive | inactive |  |  |  |
| O=[N+]([O-])c1ccc(Cl)cc1Cl | inactive | inactive | inactive | inactive | inactive | inactive | inactive |  | inactive | inactive |  | inactive | inactive |  |  |
| O=C(OCCOCCOCCOC(=O)c1ccccc1)c1ccccc1 | inactive | inactive | inactive | inactive | inactive | inactive | 27.3 µM (active) |  | 20 µM (active) | inactive | 17.8 µM (active) | inactive | inactive |  |  |
| CCc1c(C)[nH]c2c1C(=O)C(CN1CCOCC1)CC2 (stereo not drawn) | inactive | inactive | inactive | inactive | inactive | inactive |  |  |  |  | inactive | inactive |  | -1.99 |  |
| CC(C)(C)c1cc(C=O)cc(C(C)(C)C)c1O | inactive | inactive | inactive | inactive | inactive | inactive | inactive | inactive |  |  | inactive | inactive | inactive |  |  |
| Clc1cccc(C(c2ccc3nc[nH]c3c2)n2ccnc2)c1 (stereo not drawn) | inactive | inactive | inactive | inactive | inactive | inactive | inactive |  | 2.75 µM (active) | 8.71 µM (active) | 15.5 µM (active) |  |  |  |  |
| CC(O)C(C)O (stereo not drawn) | inactive | inactive | inactive | inactive | inactive | inactive | inactive | inactive | inactive |  |  | inactive | inactive |  |  |

From PubChem BioAssay (Tox21)
